# Measurements taken from ChEMBL document CHEMBL3988442, “University of Dundee, Small-Polar-MMV Screening Library” (2021).
# Screen size: about 48,000 compounds; about 13,000 (27%) showed an effect of 50% or more. Some of the results follow.
# Tested on: Wolbachia pipientis
# Experiment: Anti-Wolbachia Cell-Based Screen
# Assay type: functional
# Design: scale not given: in the data most compounds retested in dose-response had high values
# Conditions: 5 µM
row,Compound,Percent Effect
1,COc1ccc(CCC(=O)Nc2ccncc2C)cc1,3.309%
2,O[C@H]1Cc2ccccc2[C@H]1n1ccnc1-c1cc2n(n1)CCNC2,-8.508%
3,CC(C)C1Nc2ccccc2C(=O)N1CC(=O)Nc1nc2c(s1)CCC2 (stereo not given),128.1%
4,O=C1N(CC2CC2)C2(CCSCC2)NC12CCCC2,-1.128%
5,Cc1nc(C)c2c(n1)CCN(C(=O)CN(C)C)CC2,-4.048%
6,CCN(C)C(C(=O)Nc1ccc2c(c1)CCC(=O)N2)c1ccccc1 (stereo not given),0.8734%
7,Cc1cncc(C(=O)N2CCCC(C(=O)CCc3ccccc3)C2)c1 (stereo not given),-18.81%
8,Cc1cc(F)ccc1-c1ccccc1CC1CNCCNC1=O.Cl (stereo not given),140%
9,CCc1nc(C2CCCN2CC(=O)Nc2cc(C)no2)no1 (stereo not given),85.76%
10,COC(=O)c1ccc(CNC2CC(=O)N(Cc3cccc(F)c3)C2)cc1 (stereo not given),2.767%
11,O=C(CCn1ccc2cc(Br)ccc21)/N=c1\[nH]nc(C2CCCO2)s1 (stereo not given),98.02%
12,COc1ccc(OCc2nc(C(=O)N3CCCNC(=O)C3)co2)cc1,-7.469%
13,COCC(C)(CCO)NC(=O)Nc1cccc(Br)c1C (stereo not given),7.029%
14,CS(=O)(=O)NCCC(=O)NC1CCc2nccn2C1 (stereo not given),-6.555%
15,CC(C)CC(=O)N1CC[C@H]2N(C)CC[C@@]2(C(=O)Nc2cccnc2)CC1.O=C(O)C(F)(F)F.O=C(O)C(F)(F)F,92.3%
16,CN1CCN(CCC(F)(F)C(F)F)CC12CCNC(=O)CC2 (stereo not given),7.69%
17,CC(=O)N1CC2(CCN(C(=O)c3ccc4c(c3)OCCO4)CC2)C1,-3.523%
18,C=C1C(C)(C)[C@H]2CC[C@]1(C(=O)N1CCC(n3cc(CCO)nn3)CC1)C2,95.18%
19,CCc1cc(NCCc2ccc(O)cc2)n2nccc2n1,12.11%
20,CCc1nn(C)c(Cl)c1CN1CCN(c2ccc(C(N)=O)cn2)CC1,-7.307%
21,O=C(c1ncn2c1CNS(=O)(=O)c1ccccc1-2)N1CCCCCC1,-12.52%
22,CCc1nccn1C1CCCN(C(=O)c2cc(C3CC3)on2)C1 (stereo not given),0.1203%
23,CCn1nnc(NCc2ccccc2OCc2ccc(Cl)cc2)n1,122%
24,CC(C)N1Cc2cccc(NCC(=O)N(C)C)c2C1,-13.34%
25,Cn1nccc1CNC(=O)Cn1nc(C(F)(F)F)cc1C1CC1,104.1%
26,CCOc1ncnc2c1CCN(C(=O)c1cnccn1)CC2,5.086%
27,CNC(=O)CN1C(=O)CCC12CCCN(Cc1ccccc1F)C2 (stereo not given),-35.38%

row,Compound,Percent Effect
1,CC(=O)N1CCOC[C@H](Oc2ccc(C(F)(F)F)cc2)C1,-13.29%
2,COc1ccc(CNCC2CCN(c3ccccc3OC)C2)cc1O (stereo not given),114.3%
3,O=C1CC(NS(=O)(=O)N2CCOCC2)CN1Cc1ccc(F)cc1 (stereo not given),-0.715%
4,Cc1cc(CN2Cc3ccccc3CC2c2nnc(C)o2)no1 (stereo not given),108.3%
5,O=C(NCc1ccccn1)Nc1ccc2[nH]nnc2c1,-4.844%
6,Cc1nc(NC(=O)C(C)N2CCN(c3ccccc3F)CC2)sc1C (stereo not given),2.631%
7,Nc1nc(SCc2ccc3c(c2)OCO3)ns1,92.69%
8,Cc1n[nH]/c(=N\C(=O)c2c3c(nc4onc(C)c24)CCC3)s1,84.01%
9,CCN1CC(Oc2ccc(Cl)cc2)=NC(SCC(=O)c2ccccc2)=N1,3.791%
10,CO[C@@H]1CN(c2ccccc2)S(=O)(=O)[C@@]12CCNC2,127.8%
11,Cc1cnc(NC(=O)c2ccc(-n3ncc(C#N)c3N)cc2)s1,-16.88%
12,CCOCc1ncn2c1CN(S(=O)(=O)c1cccc(C)c1)CC2,-2.947%
13,CCOC(=O)C(C)NC(=O)CCSc1ccc(F)cc1 (stereo not given),5.779%
14,O=C(CCn1cccc1)NCc1ccc(CN2CCCCCC2)o1,106.7%
15,CN(C)c1cncc(C2CCCN(c3cnccn3)C2)n1 (stereo not given),69.21%
16,OC(CNc1nc(C2CCCC2)nc2c1CCNCC2)C(F)(F)F (stereo not given),-10.56%
17,CC(=O)Nc1ccc(C(=O)N(C)C(C)Cc2cc(C)ccn2)cn1 (stereo not given),-9.308%
18,COc1nc2ccccc2cc1CN1CCCC(CNC(C)=O)C1 (stereo not given),6.31%
19,O=C(O)C(F)(F)F.O=C([C@H]1COC[C@H]2CN(C3CCCC3)C[C@H]21)N1CCCO1,3.277%
20,CS(=O)(=O)CC1CCCN(C(=O)Cn2cccc(C(F)(F)F)c2=O)C1 (stereo not given),2.203%
21,Nc1cccc(-c2cccc3ccnn23)n1,9.414%
22,COc1ccc(C(=O)n2nc(C)c(C)c2C)cc1,10.75%
23,CC(C)Cn1[nH]cc/c1=N\C(=O)CN1CCOC(Cn2cccn2)C1 (stereo not given),19.87%
24,CS(=O)(=O)NCc1cc(=O)n2c(n1)CN(Cc1ccco1)CCC2.O=C(O)C(F)(F)F,-0.8444%
25,Cc1cc(C)n(CC2CN(CC3CCCC3)CCO2)n1 (stereo not given),115%
26,CC(=O)NC1CCCN(c2ccc(C#N)cc2C(F)(F)F)C1 (stereo not given),47.21%
27,CC(C)CN1CC2(CCN(C(=O)C3CSC(C)(C)C(=O)N3)CC2)CC1=O (stereo not given),-2.858%

row,Compound,Percent Effect
1,CC(=O)N1N=C(COc2ccc(C)cc2)OC1c1ccc(N(C)C)cc1 (stereo not given),128.5%
2,CC(C)c1nc(C2CCCN2CCCc2nc3ccccc3o2)no1 (stereo not given),6.375%
3,CS(=O)(=O)N[C@H]1CN(CCOCc2ccccc2)C[C@@H]1C1CC1,-6.261%
4,CN(C)CC(=O)N1CCC2(CC1)COC(COc1ccccn1)C2.O=C(O)C(F)(F)F.O=C(O)C(F)(F)F (stereo not given),11.11%
5,CN1CCN(C(=O)c2cnsn2)c2cc(F)ccc21,151.8%
6,Cc1ccc(-n2cc(C)cn2)c(NC(=O)NC2(C)CCOC2)c1 (stereo not given),1.139%
7,COC1CCN(C(=O)CC(C)(C)C)CC(=O)N(C)c2ccccc21 (stereo not given),108.9%
8,CS(=O)(=O)N1CC(c2ccnc(Nc3ccccn3)n2)C1,102.3%
9,Cc1nc(Nc2ccccn2)cc(C2CCCN2Cc2ncc[nH]2)n1 (stereo not given),129.4%
10,O=C(CCC1CCCO1)NS(=O)(=O)c1ccc(Cl)cc1 (stereo not given),-0.06204%
11,CCOC(=O)N1CC(=O)N(Cc2ccc(OC)cc2)CC(O)C1 (stereo not given),85.47%
12,CN1CCN(Cc2cccc(NCc3cc[nH]n3)c2)CC1,-14.54%
13,CCS(=O)(=O)N1CCCC(c2nccn2Cc2cccnc2)C1 (stereo not given),-2.411%
14,Cn1cc(C2CCCN2C(=O)CCCc2nc3ccccc3[nH]2)cn1 (stereo not given),0.1259%
15,C=C(C)CN(CC)Cc1nc(C2CC2)no1,1.764%
16,Cc1ccc(CN(C)C(=O)C(C)n2cncn2)o1 (stereo not given),-9.156%
17,Cc1cnc(C(=O)N2CC[C@H]3[C@@H]2CCC(=O)N3c2cccnc2)cn1.O=C(O)C(F)(F)F,0.08604%
18,O=C1NCCCC1NC(=O)C1(c2cccc(Cl)c2)CCC1 (stereo not given),-14.19%
19,Cc1nn(C)cc1C(=O)NC(CC(C)C)C(=O)Nc1cc[nH]n1 (stereo not given),1.449%
20,CC(C)n1c(C2CCCN(CC(=O)NC(N)=O)C2)nc2ccccc21 (stereo not given),-22.16%
21,Cc1ccn(Cc2nc(C(C)OCC(C)C)no2)c(=O)c1 (stereo not given),12.04%
22,Cc1cc(C)cc(CCC(=O)N2CCN(c3cc(C)nc(N)n3)CC2)c1,-5.077%
23,O=C(N1CCCC(n2cncn2)C1)C1(c2cccc(F)c2)CCCC1 (stereo not given),112.9%
24,CCN(C(=O)c1ccc(-c2ccccc2)nc1C)C1CC(=O)NC1=O (stereo not given),2.82%
25,CC1CN(c2ccc(CNC(=O)NCCO)cn2)CCO1 (stereo not given),-1.494%
26,O=C1CC(c2ccc(C(=O)O)cc2)c2ncn(-c3ccc(F)cc3)c2N1 (stereo not given),-3.148%
27,c1ccc2c(c1)CC(CNCc1ccncc1)(N1CCCCC1)C2,-2.88%

row,Compound,Percent Effect
1,CN(Cc1ccccc1F)C(=O)c1ccoc1,5.435%
2,COc1ccccc1OC1(C(=O)O)CCN(c2cnccn2)CC1,-132.5%
3,O=C(NCc1cccc(F)c1)Nc1ccn(CCN2CCOCC2)n1,-19.73%
4,CCC(C)(NCC(=O)Nc1nc(C)cs1)c1nc(C)cs1 (stereo not given),-9.944%
5,Cc1nc(CC2CCCN(Cc3nc4ccccc4c(=O)[nH]3)C2)no1 (stereo not given),-3.308%
6,O=C(CCNCC(F)(F)F)N1CCC(Nc2cccnn2)CC1,-5.357%
7,Cc1ccc(C2CCCN2Cc2nc(-c3ccco3)no2)cc1 (stereo not given),6.26%
8,CC(C)(C)OC(=O)N1CCCCC1C(=O)NCc1cc[nH]n1 (stereo not given),-6.483%
9,CN1CCN(C(=O)c2cccc(CN3CCOCC3)c2)CC1,132.9%
10,CN1CCN(C2CCN(CCOc3cccc(F)c3)CC2)C1=O,93.98%
11,O=C(NC1CC1)NC(c1cc(F)ccc1F)C1CC1 (stereo not given),-0.2014%
12,CCN(C(=O)NCc1cccnc1N(C)C)C(C)c1cccnc1 (stereo not given),-18.28%
13,CC(C)(C)OC(=O)Cn1nc(C2CC2)cc(C(F)(F)F)c1=O,2.885%
14,O=C(CCc1ccc(F)cc1)NS(=O)(=O)c1ccc2c(c1)OCCCO2,20.72%
15,O=C(CC1COCCN1)NCCc1noc(-c2ccccc2)n1 (stereo not given),-6.645%
16,CCn1nc(C)c(CN(CCOC)C(=O)c2ccc(=O)[nH]n2)c1C,-5.597%
17,CN(C)CCn1nc(C2CCN(Cc3ccccc3)C2)c2cccnc21 (stereo not given),91.7%
18,CC(NCC1CCN(CCO)CC1)c1ccc(F)c(Cl)c1 (stereo not given),2.095%
19,CCc1nc(CN(C(C)=O)C2CCN(CCc3cccs3)C2)no1 (stereo not given),109.6%
20,CC(=O)NC1CCCN(C(=O)NCc2cccnc2-n2cccn2)C1 (stereo not given),-5.614%
21,O=C(O)C(F)(F)F.O=C(O)C(F)(F)F.O=c1ccc2c(n1Cc1cccnc1)CCN(C1CCOC1)CC2 (stereo not given),2.129%
22,CCCS(=O)(=O)N1CCn2cc(CNc3ccccn3)nc2C1.O=C(O)C(F)(F)F,-1.498%
23,Cc1cc(C)n(-c2ccc(C(=O)NCC(CO)Cc3ccco3)cc2)n1 (stereo not given),116.9%
24,CC(C)c1ccc(S(=O)(=O)NC2CCN(CC(F)(F)F)C2)cc1 (stereo not given),12.82%
